Out of some 5,500 compounds screened, about 2,000 (36%) were called active. About 18% were inconclusive and are not listed. Cut-off read from the data, not from the text of the source: active = normalized growth mostly below about 0.91 (no sharp cut-off); inconclusive = no clear call, values can overlap the other calls; inactive = mostly above about 0.92. The list shows a part of the results.
Experiment: chemical genetic growth profiling, strain panel (AID 1159580);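 note: tested at 20 µM; growth read once vehicle control cultures reached saturation at 30 °C; 1 = growth at the plate median or of vehicle wells; lower values mean less growth of the strain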
Conditions: growth OD

Measured: normalized growth

NC(N)=O
inactive: S. cerevisiae deletion strains, locus YJR075W, strain HOC1, stronger effect = lower value 1.02 | S. cerevisiae deletion strains, locus YKL009W, strain mrt4, stronger effect = lower value 1 | S. cerevisiae deletion strains, locus YKL068W, stronger effect = lower value 0.992 | S. cerevisiae deletion strains, locus YKL085W, strain MDH1 (second series), stronger effect = lower value 0.994 | S. cerevisiae deletion strains, locus YKL085W, strain MDH1, stronger effect = lower value 0.994 | S. cerevisiae deletion strains, locus YKL160W, strain elf1, stronger effect = lower value 1.02 | S. cerevisiae deletion strains, locus YKL190W, strain CNB1, stronger effect = lower value 1 | S. cerevisiae deletion strains, locus YKR001C, strain vps1, stronger effect = lower value 1 | S. cerevisiae deletion strains, locus YKR026C, strain gcn3, stronger effect = lower value 1.01 | S. cerevisiae deletion strains, locus YKR091W, strain srl3, stronger effect = lower value 1 | S. cerevisiae deletion strains, locus YLL001W, strain dnm1, stronger effect = lower value 1.01 | S. cerevisiae deletion strains, locus YLL026W, stronger effect = lower value 1.02 | S. cerevisiae deletion strains, locus YLL041C, strain sdh2, stronger effect = lower value 1.01 | S. cerevisiae deletion strains, locus YLR027C, strain aat2, stronger effect = lower value 1.02 | S. cerevisiae deletion strains, locus YLR039C, strain RIC1, stronger effect = lower value 1.05 | S. cerevisiae deletion strains, locus YLR058C, strain SHM2, stronger effect = lower value 0.99 | S. cerevisiae deletion strains, locus YLR102C, strain apc9, stronger effect = lower value 0.986 | S. cerevisiae deletion strains, locus YLR113W, strain HOG1, stronger effect = lower value 0.993 | S. cerevisiae deletion strains, locus YLR221C, strain rsa3, stronger effect = lower value 0.98 | S. cerevisiae deletion strains, locus YLR258W, strain gsy2, stronger effect = lower value 1 | S. cerevisiae deletion strains, locus YLR262C, strain YPT6 (second series), stronger effect = lower value 1.03 | S. cerevisiae deletion strains, locus YLR262C, strain YPT6, stronger effect = lower value 1.08 | S. cerevisiae deletion strains, locus YLR268W, strain sec22, stronger effect = lower value 1.02 | S. cerevisiae deletion strains, locus YLR320W, strain mms22, stronger effect = lower value 1 | S. cerevisiae deletion strains, locus YLR330W, strain CHS5, stronger effect = lower value 0.988 | S. cerevisiae deletion strains, locus YLR342W, strain FKS1 (second series), stronger effect = lower value 0.96 | S. cerevisiae deletion strains, locus YLR342W, strain FKS1, stronger effect = lower value 1.01 | S. cerevisiae deletion strains, locus YLR357W, strain rsc2, stronger effect = lower value 1.04 | S. cerevisiae deletion strains, locus YLR370C, strain arc18, stronger effect = lower value 1.02 | S. cerevisiae deletion strains, locus YLR371W, strain rom2, stronger effect = lower value 0.985 | S. cerevisiae deletion strains, locus YLR384C, strain iki3, stronger effect = lower value 1.01 | S. cerevisiae deletion strains, locus YLR418C, strain cdc73, stronger effect = lower value 1.01 | S. cerevisiae deletion strains, locus YML016C, strain PPZ1, stronger effect = lower value 0.999 | S. cerevisiae deletion strains, locus YML032C, strain rad52, stronger effect = lower value 1 | S. cerevisiae deletion strains, locus YML120C, strain ndi1, stronger effect = lower value 1.03 | S. cerevisiae deletion strains, locus YML124C, strain tub3, stronger effect = lower value 0.993 | S. cerevisiae deletion strains, locus YMR058W, strain fet3, stronger effect = lower value 1.02 | S. cerevisiae deletion strains, locus YMR078C, strain ctf18, stronger effect = lower value 0.992 | S. cerevisiae deletion strains, locus YMR125W, strain sto1, stronger effect = lower value 1 | S. cerevisiae deletion strains, locus YMR129W, stronger effect = lower value 1.01 | S. cerevisiae deletion strains, locus YMR205C, strain PFK2, stronger effect = lower value 1.02 | S. cerevisiae deletion strains, locus YMR223W, strain ubp8, stronger effect = lower value 0.992 | S. cerevisiae deletion strains, locus YMR231W, strain pep5, stronger effect = lower value 1 | S. cerevisiae deletion strains, locus YMR263W, strain SAP30, stronger effect = lower value 1.03 | S. cerevisiae deletion strains, locus YMR307W, strain GAS1, stronger effect = lower value 1.02 | S. cerevisiae deletion strains, locus YNL067W, strain RPL9B, stronger effect = lower value 1.05 | S. cerevisiae deletion strains, locus YNL071W, strain lat1, stronger effect = lower value 1.01 | S. cerevisiae deletion strains, locus YNL128W, strain TEP1, stronger effect = lower value 1.02 | S. cerevisiae deletion strains, locus YNL153C, strain GIM3, stronger effect = lower value 1.02 | S. cerevisiae deletion strains, locus YNL183C, strain NPR1, stronger effect = lower value 0.963 | S. cerevisiae deletion strains, locus YNL209W, strain ssb2, stronger effect = lower value 1.01 | S. cerevisiae deletion strains, locus YNL233W, strain BNI4, stronger effect = lower value 1 | S. cerevisiae deletion strains, locus YNL248C, strain rpa49, stronger effect = lower value 0.978 | S. cerevisiae deletion strains, locus YNL250W, strain rad50, stronger effect = lower value 0.991 | S. cerevisiae deletion strains, locus YNL271C, strain bni1, stronger effect = lower value 0.988 | S. cerevisiae deletion strains, locus YNL298W, strain CLA4, stronger effect = lower value 1 | S. cerevisiae deletion strains, locus YNL307C, strain MCK1, stronger effect = lower value 0.993 | S. cerevisiae deletion strains, locus YNL322C, strain KRE1 (second series), stronger effect = lower value 1.01 | S. cerevisiae deletion strains, locus YNL322C, strain KRE1, stronger effect = lower value 1 | S. cerevisiae deletion strains, locus YNR049C, strain mso1, stronger effect = lower value 1.02 | S. cerevisiae deletion strains, locus YNR052C, strain pop2, stronger effect = lower value 0.974 | S. cerevisiae deletion strains, locus YOL006C, strain TOP1, stronger effect = lower value 1.21 | S. cerevisiae deletion strains, locus YOL012C, strain htz1 1.36 | S. cerevisiae deletion strains, locus YOL147C, strain pex11, stronger effect = lower value 0.993 | S. cerevisiae deletion strains, locus YOR001W, strain rrp6, stronger effect = lower value 1.02 | S. cerevisiae deletion strains, locus YOR061W, strain CKA2, stronger effect = lower value 0.997 | S. cerevisiae deletion strains, locus YOR069W, strain VPS5, stronger effect = lower value 1.07 | S. cerevisiae deletion strains, locus YOR070C, strain gyp1, stronger effect = lower value 1.01 | S. cerevisiae deletion strains, locus YOR080W, strain dia2, stronger effect = lower value 1.02 | S. cerevisiae deletion strains, locus YOR083W, strain WHI5, stronger effect = lower value 1 | S. cerevisiae deletion strains, locus YOR106W, strain vam3, stronger effect = lower value 1.02 | S. cerevisiae deletion strains, locus YOR136W, strain idh2, stronger effect = lower value 0.993 | S. cerevisiae deletion strains, locus YOR144C, strain elg1, stronger effect = lower value 0.992 | S. cerevisiae deletion strains, locus YOR184W, strain ser1, stronger effect = lower value 0.992 | S. cerevisiae deletion strains, locus YOR231W, strain MKK1, stronger effect = lower value 0.993 | S. cerevisiae deletion strains, locus YOR265W, strain rbl2, stronger effect = lower value 1.02 | S. cerevisiae deletion strains, locus YOR270C, strain vph1, stronger effect = lower value 1.02 | S. cerevisiae deletion strains, locus YOR290C, strain snf2, stronger effect = lower value 0.992 | S. cerevisiae deletion strains, locus YOR316C, strain cot1, stronger effect = lower value 0.985 | S. cerevisiae deletion strains, locus YPL051W, strain arl3, stronger effect = lower value 1.01 | S. cerevisiae deletion strains, locus YPL055C, strain LGE1, stronger effect = lower value 1.07 | S. cerevisiae deletion strains, locus YPL078C, strain atp4, stronger effect = lower value 1.02 | S. cerevisiae deletion strains, locus YPL106C, strain sse1, stronger effect = lower value 0.987 | S. cerevisiae deletion strains, locus YPL240C, strain hsp82, stronger effect = lower value 1.01 | S. cerevisiae deletion strains, locus YPL241C, strain CIN2, stronger effect = lower value 1.07 | S. cerevisiae deletion strains, locus YPL256C, strain CLN2, stronger effect = lower value 1 | S. cerevisiae deletion strains, locus YPR119W, strain clb2, stronger effect = lower value 0.992 | S. cerevisiae deletion strains, locus YPR141C, strain kar3, stronger effect = lower value 1 | S. cerevisiae deletion strains, locus YPR163C, strain tif3, stronger effect = lower value 0.996 | S. cerevisiae deletion strains, locus YPR167C, strain met16, stronger effect = lower value 0.989 | S. cerevisiae deletion strains, strain wtn01, stronger effect = lower value 0.999 | S. cerevisiae strains, strain wild type, stronger effect = lower value 0.991

Reference: PubChem BioAssay AID1159580 (chemical genetic matrix, 2015)
